Bioassay records (PubChem)
A selection: hits, their analogues and other compounds. The true share with any hit is near 19%.
IL1B secr inh: qHTS for Inhibitors of Inflammasome Signaling: IL-1-beta AlphaLISA Primary Screen; 360,000 compounds, 4.7% hits; THP-1 LPS/ATP IL-1B secretion, AlphaLISA, 16 h; stronger effect = lower value; activity change, % at 57.5 µM; in the data active = activity change below about -50%; inconclusive = mostly about -30% to -49%
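Secreted IL-1B measured by AlphaLISA bead assay after 16 h compound exposure of THP-1 cells; compounds (final up to 57.5 uM) added 1 h before LPS (250 ng/mL) and ATP (1.25 mM) stimulation; lower signal means less secretion.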
TDP1 cell noCPT: qHTS for Inhibitors of human tyrosyl-DNA phosphodiesterase 1 (TDP1): qHTS in cells in absence of CPT | DT40 Tdp1-/- hTDP1 cells, no CPT, ATP luminescence, 48 h | Potency, µM (doses to about 46.2 µM), without a hit: top-dose activity change, negative = growth inhibition, actives largely listed as inhibitors | 420,000 compounds, 15% hits; note: potency is the fitted concentration of half-maximal effect; nearly all actives have a fitted effect of over 55% in size
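Chicken DT40 Tdp1-/- cells stably complemented with human TDP1 were seeded at 400 cells/well with DMSO in place of 20 nM camptothecin. After compound pinning, cells grew at least 48 hr at 37 °C; viability read by CellTiter-Glo luminescence.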
DT40 TDP1 CPT: qHTS for Inhibitors of human tyrosyl-DNA phosphodiesterase 1 (TDP1): qHTS in cells in presence of CPT. chicken DT40 Tdp1-/-;hTDP1 cells + 20 nM CPT, ATP luminescence, 48 h. Potency, µM (top dose mostly 46.2 µM), for the others: at the top dose activity change, negative = growth inhibition, most hits filed as inhibitors. 420,000 compounds, 12% hits. AID 686979, 2013; note: potency is the fitted concentration of half-maximal effect; nearly all actives have a fitted effect of over 55% in size
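Chicken DT40 Tdp1-/- cells stably complemented with human TDP1 were seeded at 400 cells/well in medium containing 20 nM camptothecin, exposed to pin-transferred compounds, and grown at 37 °C for at least 48 hr. Viability was read as ATP luminescence.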
HT1080 IDH1KD tx: qHTS for induction of synthetic lethality in tumor cells producing 2HG: qHTS for the HT-1080-IDH1KD cell line. 360,000 compounds, 2% hits. HT-1080 IDH1 knockdown viability, ATP luminescence, 48 h. Potency, µM (doses to about 46.1 µM), without a hit: at the top dose activity, negative = toxicity, most hits filed as cytotoxic;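 note: potency is the fitted concentration of half-maximal effect; 0% = DMSO wells and -100% = cell-free medium wells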
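After a 2 h attachment period, IDH1KD HT-1080 cells took pin-transferred compound for 48 h at 37 °C; ATP-based luminescence after 10 min room-temperature reagent incubation reported viability.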
HT1080-NT tox: qHTS for induction of synthetic lethality in tumor cells producing 2HG: qHTS for the HT-1080-NT fibrosarcoma cell line; 360,000 compounds, 1.6% hits; HT-1080-NT fibrosarcoma viability, CellTiter-Glo ATP luminescence, 48 h; Potency, µM (titrated, usually from 46.1 µM), without a hit: at the top dose activity, negative = less viability, actives largely listed as cytotoxic; AID 686970, 2013;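 note: NT is the 2HG producing partner of a matched IDH1 knockdown line; potency is the fitted concentration of half-maximal effect; 0% = DMSO-treated cells and -100% = media-only wells without cells; nearly all actives have a fitted effect of over 55% in size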
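HT-1080-NT; 750 cells/well; 5% FBS RPMI; 48 h compound, 37 degrees C; CellTiter-Glo luminescence; curve fitting and curve-class assignment.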
ELG1 DNA repair: qHTS screen for small molecules that inhibit ELG1-dependent DNA repair in human embryonic kidney (HEK293T) cells expressing luciferase-tagged ELG1 | HEK293T ELG1-luciferase reporter, luminescence, 16 h; DNA damage induced by 5-fluorouridine | Potency, µM (highest dose often 46.1 µM), for inactives: top-dose activity change, negative = inhibition, actives largely listed as inhibitors | 330,000 compounds, 2.3% hits | AID 504467, 2011; note: potency is the fitted concentration of half-maximal effect; nearly all actives have a fitted effect of over 55% in size
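DMSO vehicle served as the neutral condition. Each well held 2,000 cells given 5-fluorouridine plus compound; after 16 hr at 37 °C/5% CO2, ONE-Glo was added and luciferase measured 30 min later.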
* marks the source's active call; other numbers are inactive results. Unless noted, calls come from the whole dose curve; as a rule, active = well fitted curve in the direction sought with a large enough effect; inconclusive = small, poorly fitted or top-dose-only effect, or another doubt; inactive = no such curve, though single readings can be large; an effect the other way counts as inactive or inconclusive. Unless noted, % is set by controls: 0 for no effect and ±100 for the full control effect.

COc1ccc(OC)c(NC(=O)CCN2CCN(c3ccccc3F)CC2)c1 was read as IL1B secr inh -21.1, TDP1 cell noCPT 13µM*, DT40 TDP1 CPT 29.1µM*, HT1080 IDH1KD tx 7.0%, HT1080-NT tox 2.5% and ELG1 DNA repair inconclusive.
Cc1ccc(NC(=O)C2CCN(S(C)(=O)=O)CC2)cc1Cl was read as IL1B secr inh -61.1*, TDP1 cell noCPT -4.4%, DT40 TDP1 CPT -13.3%, HT1080 IDH1KD tx -3.7%, HT1080-NT tox -15.3% and ELG1 DNA repair inconclusive.
`CCc1c(O)nc(SCC(=O)Nc2nc3ccccc3s2)n(C2CCCCC2)c1=O` gave IL1B secr inh 41.1, TDP1 cell noCPT inconclusive, DT40 TDP1 CPT -21.4%, HT1080 IDH1KD tx inconclusive, HT1080-NT tox -6.3% and ELG1 DNA repair 5.1%.
`NC(=O)[C@H]1CC2(CC(c3cccc(NC(=O)COc4ccc(Cl)cc4)c3)=NO2)CN1C(=O)C(c1ccccc1)c1ccccc1` (some centres not stated) gave IL1B secr inh inconclusive, TDP1 cell noCPT 13µM*, DT40 TDP1 CPT 6.51µM*, HT1080 IDH1KD tx inconclusive, HT1080-NT tox inconclusive and ELG1 DNA repair inconclusive.
`O=C(NCCN1CCC(n2c(=O)[nH]c3ccccc32)CC1)c1ccc(C(F)(F)F)cc1C(F)(F)F` gave IL1B secr inh -28.0, TDP1 cell noCPT 4.61µM*, DT40 TDP1 CPT 5.8µM*, HT1080 IDH1KD tx 0.2% and HT1080-NT tox -4.1%.
CC(/C=N/NC(=O)c1ccccc1C)=C\c1ccccc1 was read as IL1B secr inh -9.9, TDP1 cell noCPT inconclusive, DT40 TDP1 CPT inconclusive, HT1080 IDH1KD tx 18.3% and HT1080-NT tox -5.7%.
`Cc1noc(/C=C/c2cccs2)c1S(=O)(=O)N1CCC(C(=O)Nc2ccc(F)c(Cl)c2)CC1` gave TDP1 cell noCPT 14.6µM* and DT40 TDP1 CPT 13µM*.
`COc1cccc(CNC(=O)C2CCN(S(=O)(=O)c3c(C)noc3/C=C/c3cccs3)CC2)c1` gave TDP1 cell noCPT 23.1µM* and DT40 TDP1 CPT inconclusive.
CCCC(C)NC(=O)c1ccc(OCc2ccc(Cl)cc2)c(OC)c1 (configuration not stated) was read as IL1B secr inh -9.4, TDP1 cell noCPT 8.2µM*, DT40 TDP1 CPT inconclusive, HT1080 IDH1KD tx -24.3%, HT1080-NT tox -1.3% and ELG1 DNA repair 6.8%.
For COc1cccc(C(=O)N2CCN(c3nc4cc(C)cc(C)c4cc3C#N)CC2)c1 the results were IL1B secr inh -21.8, TDP1 cell noCPT 16.4µM*, DT40 TDP1 CPT 23.1µM*, HT1080 IDH1KD tx 7.5% and HT1080-NT tox 8.5%.
`Cc1cc(C(=O)Nc2ccc(OCc3ccccc3)cc2)c(C)o1` gave IL1B secr inh -60.1*, TDP1 cell noCPT inconclusive, DT40 TDP1 CPT inconclusive, HT1080 IDH1KD tx inconclusive, HT1080-NT tox inconclusive and ELG1 DNA repair inconclusive.
For Cc1ccc(/C=C2\SC(=S)N(CCC(=O)NNC(=O)c3ccncc3)C2=O)cc1 the results were IL1B secr inh -13.4, TDP1 cell noCPT -9.5%, DT40 TDP1 CPT 0.5%, HT1080 IDH1KD tx 17.0%, HT1080-NT tox 3.6% and ELG1 DNA repair -14.6%.
For CCOc1cc(/C=N/NC(=O)c2ccccc2OCc2ccc(F)cc2)ccc1O the results were IL1B secr inh -7.9, TDP1 cell noCPT 13µM*, DT40 TDP1 CPT inconclusive, HT1080 IDH1KD tx -4.8%, HT1080-NT tox -3.2% and ELG1 DNA repair 5.8µM*.
CC(C)(C)[C@@H]1COC(=O)[C@@H](NC(=O)OCC2c3ccccc3-c3ccccc32)C/C=C\C[C@@H](CC(=O)NCCO)C(=O)N1 was read as IL1B secr inh 30.3, TDP1 cell noCPT 11.6µM*, DT40 TDP1 CPT 18.4µM*, HT1080 IDH1KD tx -2.1%, HT1080-NT tox 6.5% and ELG1 DNA repair 0.3%.
Screening Cc1[nH]c2ccccc2c1C(=O)C(=O)N1CC(C)OC(C)C1 (configuration not stated) returned IL1B secr inh -3.2, TDP1 cell noCPT -8.4%, DT40 TDP1 CPT -0.8%, HT1080 IDH1KD tx 2.1%, HT1080-NT tox 8.8% and ELG1 DNA repair -1.5%.
`Cc1ccc(S(=O)(=O)/C=C/c2ccccc2)cc1` gave IL1B secr inh -75.5*, TDP1 cell noCPT -10.7%, DT40 TDP1 CPT 0.2%, HT1080 IDH1KD tx 12.4%, HT1080-NT tox -2.0% and ELG1 DNA repair 6.8%.
`Cn1nnc2cc(C(=O)NC3CCCCC3)ccc21` gave IL1B secr inh 29.8, TDP1 cell noCPT -0.7%, DT40 TDP1 CPT 4.7%, HT1080 IDH1KD tx 15.2%, HT1080-NT tox 20.6% and ELG1 DNA repair 29.8%.
`O=C(/C=C/c1cn(-c2ccccc2)nc1-c1cccnc1)N1CCCC1` gave IL1B secr inh -12.0, TDP1 cell noCPT 7.31µM*, DT40 TDP1 CPT 8.2µM*, HT1080 IDH1KD tx -13.5%, HT1080-NT tox 3.9% and ELG1 DNA repair 13µM*.
Screening O=C(Nc1ccc(C(F)(F)F)cc1)C1(c2cccs2)CCOCC1 returned TDP1 cell noCPT 23.1µM* and DT40 TDP1 CPT inconclusive.
COc1ccc(NS(=O)(=O)c2c(C)nc3scc(C)n3c2=O)cc1 was read as TDP1 cell noCPT inconclusive and DT40 TDP1 CPT -4.9%.
CCN(CC)C(=O)N1c2ccccc2Sc2ccccc21 was read as IL1B secr inh 7.1, TDP1 cell noCPT inconclusive, DT40 TDP1 CPT inconclusive, HT1080 IDH1KD tx -23.6%, HT1080-NT tox -18.6% and ELG1 DNA repair 6.5%.
Screening CC(C)Cn1c(N)c(S(=O)(=O)c2cccs2)c2nc3ccccc3nc21 returned IL1B secr inh inconclusive, TDP1 cell noCPT inconclusive, DT40 TDP1 CPT 16.4µM*, HT1080 IDH1KD tx -9.7%, HT1080-NT tox -3.8% and ELG1 DNA repair inconclusive.
`CCC(C)n1c(=O)c2sccc2n2c(CCCC(=O)NCc3ccccc3Cl)nnc12` (configuration not stated) gave TDP1 cell noCPT -20.8% and DT40 TDP1 CPT 1.4%.
For COc1cc([N+](=O)[O-])ccc1NC(=O)C[n+]1ccccc1 the results were IL1B secr inh 13.1, TDP1 cell noCPT -7.4%, DT40 TDP1 CPT -8.9%, HT1080 IDH1KD tx -0.2%, HT1080-NT tox -4.5% and ELG1 DNA repair 17.6%.
